GAA850 FXN act: FXN promoter activators, primary screen, cell-based, luciferase luminescence, HEK293 lucGAA850 | HEK293 lucGAA850 FXN promoter luciferase reporter, 24 h; percent of 10 µM SAHA response | activation, % at 6 µM | AID 540364, 2011 | 0.56% of 360,000 active;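 active means activation above the average of all compounds screened plus 3 SD, cutoff fixed separately per campaign, cut at about 7.5% in these data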;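 further: 0% = DMSO wells and 100% = 10 µM SAHA wells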
H9c2 protect: cardioprotection against H2O2-induced cell death, primary screen, uHTS, H9c2 cells, ATPLite luminescence; H9c2 cardiomyocytes, H2O2 injury protection, 2 h; protection from H2O2 cell death, % at 20 µM; 0.63% of 360,000 active; AID 588492, 2011;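 active means compounds giving at least 50% protection of heart cells from peroxide-induced death in the single-dose screen, raw or plate-pattern-corrected value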;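 further: 0% = DMSO wells with peroxide and 100% = DMSO wells without peroxide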
Gli-Sufu antag: Gli-Sufu pathway antagonists, primary screen, luciferase luminescence, Sufu-KO-LIGHT cells, uHTS. Sufu-KO-LIGHT fibroblasts, Gli luciferase reporter luminescence. inhibition, % at 5 µM. 0.74% of 340,000 active. AID 588413, 2011;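 active means inhibition above about 55%, limit read from the data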;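 further: 0% = DMSO-treated cells and 100% = wells with medium but no cells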
NR2F2 inh: NR2F2 transcriptional activity inhibitors, primary screen, cell-based, luciferase reporter, HEK293T, luminescence. HEK293T NGFI-A luciferase reporter. inhibition, % at 8.6 µM. 0.7% of 370,000 active;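 active means inhibition above a per-plate cutoff, mean inhibition of test wells between control levels plus 3 SD, cut at about 38% in these data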;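 further: cells cotransfected with COUP-TFII expression vector driving the NGFI-A reporter; 0% = median of COUP-TF2 test wells and 100% = reporter-only cells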
Target sequence (P24468 whole entry, looked up): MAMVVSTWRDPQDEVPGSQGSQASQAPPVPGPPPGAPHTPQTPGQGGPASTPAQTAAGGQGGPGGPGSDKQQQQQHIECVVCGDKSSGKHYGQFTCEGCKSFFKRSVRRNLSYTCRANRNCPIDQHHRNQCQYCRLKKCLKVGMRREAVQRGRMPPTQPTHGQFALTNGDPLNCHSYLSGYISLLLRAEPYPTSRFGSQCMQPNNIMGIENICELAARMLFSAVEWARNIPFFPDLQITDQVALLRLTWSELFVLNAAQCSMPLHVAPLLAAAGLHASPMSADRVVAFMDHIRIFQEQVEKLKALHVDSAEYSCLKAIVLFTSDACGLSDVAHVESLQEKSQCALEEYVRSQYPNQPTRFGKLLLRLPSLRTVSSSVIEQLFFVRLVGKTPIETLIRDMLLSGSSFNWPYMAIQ
SMARCA2 act: SMARCA2 (BRM) function activators, primary screen, cell-based, luminescence, high throughput; MG213 cells, MMTV-luciferase reporter, dexamethasone, overnight; activation, % at 9.1 µM; 1% of 370,000 active; in the data active means activation above about 7.8%;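 further: 0% = vehicle wells and 100% = reference activator wells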
GalR3 antagonist: GalR3 antagonists in HEK293 cells, primary screen, cell-based, fluorescence readout; Galanin receptor type 3 (Homo sapiens), O60755; HEK293 GalR3-CNG cAMP membrane potential fluorescence; galR3 body fused to GalR1 C-terminus; inhibition, % at 3 µM; 0.44% of 360,000 active;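 active means inhibition above the screen-wide average plus 3 SD, cut at about 13% in these data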;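 further: forskolin and galanin both at EC90 stimulate the cells; cAMP rise reported by CNG channel membrane potential dye signal; 0% = forskolin plus galanin with DMSO and 100% = forskolin alone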
Gli antag conf: Gli-SUFU pathway antagonists, confirmation, single concentration, luciferase luminescence, Sufu-KO-LIGHT cells | 40% of 2,500 active | AID 602428, 2012 | shares compounds with Gli-Sufu antag | inhibition, % at 5 µM | Gli luciferase reporter;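 active means mean inhibition at 5 µM reaching about 45%, limit read from the data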;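 further: plate controls were DMSO-treated cells for no effect and wells lacking cells for full effect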
SufuKO cytotox: cytotoxicity in Sufu-KO-LIGHT cells, confirmation, cytotoxicity control for Gli-SUFU antagonist project, cell-based, ATP luminescence, single concentration. shares compounds with Gli-Sufu antag. 32% of 2,500 active. cytotoxicity, % at 5 µM. AID 651994, 2013;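 active means mean cytotoxicity at 5 µM above about 25%, limit read from the data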;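 further: cells exposed to compound overnight for roughly 16 to 18 hours; plate controls were DMSO wells with cells for no effect and medium without cells for full effect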
Wnt3a cs: Wnt3a reporter signal inhibition, confirmation, counter-screen for Gli-SUFU antagonist project, Wnt-LIGHT cells, luminescence, single concentration. shares compounds with Gli-Sufu antag. Wnt3a-driven luciferase reporter. inhibition, % at 6.25 µM. 20% of 2,500 active;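 active means mean inhibition above about 25%, limit read from the data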
Starred values were filed as active, the others as inactive; · = not tested or not shown. Compounds with a hit are over-represented: about 3.4% of the library has one in this group of screens.

SMILES	GAA850 FXN act	H9c2 protect	Gli-Sufu antag	NR2F2 inh	SMARCA2 act	GalR3 antagonist	Gli antag conf	SufuKO cytotox	Wnt3a cs
Cn1c(CNC(=O)c2ccco2)nnc1SCC(=O)Nc1ccc(Cl)cc1	-1	-1	97*	-7	-1	-1	24	-9	-12
CCCc1ccc2c(C(F)(F)F)cc(C(F)(F)F)cc2n1	·	8	·	6	-3	-2	·	·	·
O=C(COC(=O)/C=C/c1ccc(F)cc1)Nc1ccc(Cl)cn1	2	-4	5	-6	-5	0	·	·	·
CC(=O)C[C@@H](O)CC(=O)[C@@H]1OC(=O)CCCCCc2ccccc21	-1	-8	-1	-14	1	-6	·	·	·
O=C(NCCc1ccccc1)OCc1cn(Cc2cccc(F)c2F)nn1	·	·	·	1	1	·	·	·	·
COc1cc(CN(C)CC2CCCN(CCc3ccc(F)cc3)C2)c(Cl)cc1O (centres undefined)	1	0	55*	-2	-1	-1	15	7	-25
Nc1nonc1-n1nnc(C(=O)N/N=C/c2ccncc2)c1CSc1ccccc1	0	4	62*	1	0	-2	27	20	2
CC1(C(=O)NCc2ccccc2)CSCC(=O)N1CCc1c[nH]c2ccccc12 (centres undefined)	·	·	·	9	1	-3	·	·	·
CCNC(=S)N(CCc1cccc(C)c1)Cc1cc2cc(OC)c(OC)cc2[nH]c1=O	2	-1	52	1	-1	-2	14	25	-22
COc1ccc(NS(=O)(=O)c2ccc(C)c(C(=O)NC3CCN(Cc4ccccc4)CC3)c2)cc1	-1	-4	42	29	-2	-6	·	·	·
CCCC(C)C(=O)Nc1nc(C)c(-c2csc(Nc3ccc(Cl)cc3)n2)s1 (centres undefined)	-1	-16	53	10	0	-3	60*	18	5
COc1cccc(/C=N/n2nnnc2N)c1OCC#N	1	-2	1	1	-4	-6	·	·	·
COc1ccc(N2CC(C(=O)NCc3nnnn3-c3ccc(C)c(C)c3)CC2=O)cc1 (centres undefined)	0	-2	51	-4	5	-8	18	-2	-9
O=C(CSc1nnc(C2COc3ccccc3O2)o1)N1CCN(c2ccccc2)CC1 (centres undefined)	2	-4	4	6	-4	-4	·	·	·
O=C(NNC(=O)c1cc([N+](=O)[O-])ccc1Cl)c1cccnc1	-1	4	54	-13	-2	1	9	21	-24
CC(C)[C@H]1COCCS(=O)(=O)N1Cc1ccccc1-c1cccc2c1oc1ccccc12	0	-16	93*	7	-6	-2	24	7	-40
CCCCOCCCNC(=O)C[C@H]1C[C@@]2(C(=O)OC)C(=C[C@H](C3CCCC3)O[C@@H]2C)N(Cc2cccc3ccccc23)C1=O	·	·	·	28	-3	·	·	·	·
CN(C[C@@H](Cc1cccc2ccccc12)N(C[C@H](Cc1ccccc1)N(CCc1ccccc1)N=O)N=O)N=O	2	1	60*	8	1	-4	7	10	-12
CCC(C)CNC(=O)c1[nH]c(C(F)(F)F)nc1-c1ccccc1 (centres undefined)	·	-5	·	13	-1	-7	·	·	·
C=COCCCNc1ncnc2sc(-c3ccccc3)cc12	0	-14	61*	23	-5	-12	48*	39*	2
COc1ccc(C2CC(C(F)(F)F)n3nc(CO)c(Cl)c3N2)cc1OC (centres undefined)	1	2	92*	-15	-4	-4	16	16	6
CC(CC(=O)N1CCN(c2cccc(Cl)c2)CC1)S(=O)(=O)c1ccc2c(c1)NC(=O)CO2 (centres undefined)	-1	-14	59*	-1	-3	-7	51*	20	0
COc1cccc(N2CCN(C(=O)C3CCN(S(=O)(=O)c4ccc5c(c4)oc(=O)n5C)CC3)CC2)c1	-2	-6	61*	5	-1	0	30	-2	-8
CCOC(=O)c1c(NC(=O)c2ccccc2N(C)S(=O)(=O)c2ccccc2)sc2c1CCCC2	-3	-14	52	5	-3	0	14	15	-35
CN(Cc1ccccc1)c1ccc(S(=O)(=O)N2CCC(C(=O)O)CC2)cc1[N+](=O)[O-]	1	-6	4	3	4	-9	·	·	·
SMILES	GAA850 FXN act	H9c2 protect	Gli-Sufu antag	NR2F2 inh	SMARCA2 act	GalR3 antagonist	Gli antag conf	SufuKO cytotox	Wnt3a cs
COC(=O)C1=C(CN2CCCc3ccccc32)NC(=O)NC1c1ccc(F)cc1 (centres undefined)	-20	-14	82*	96*	-11	5	36	19	72*
O=C(CSc1nnc(-c2cccnc2)n1C1CCCCC1)N1CCCC1	·	·	·	4	-3	·	·	·	·
Cc1cc(C)c(S(=O)(=O)N2CCN(C(=O)C3CCCO3)CC2)c(C)c1 (centres undefined)	1	-8	58*	-8	-1	0	12	7	-13
O=C(C[C@@H]1C/C=C\C[C@H](NC(=O)OCC2c3ccccc3-c3ccccc32)C(=O)O[C@H](c2ccccc2)CNC1=O)NCCO	1	-23	54	-9	-1	6	59*	34*	-71
CCC(C)NC(=O)c1nc2c(nnn2Cc2ccccc2Cl)c(=O)[nH]1 (centres undefined)	0	6	3	6	-1	-3	·	·	·
COC(=O)CCC(=O)N(C)CC1CCCN(CCc2cccc(C(F)(F)F)c2)C1 (centres undefined)	0	3	56*	-6	-2	-13	17	7	-23
N#CC1C=Cc2c(ccc3ccccc23)N1C(=O)c1ccccc1 (centres undefined)	-3	-5	51	-22	-8	8	61*	57*	7
Cc1ccccc1CN1C(=O)CSCC1(C)C(=O)NC(C)C (centres undefined)	·	·	·	1	5	-3	·	·	·
CCCc1cc(C(=O)N2CCCC(Nc3ccc(C)c(C)c3)C2)n(C)n1 (centres undefined)	2	-4	-6	3	-1	-3	·	·	·
COc1ccc(OC)c(S(=O)(=O)N2CCN(C(=O)c3cc(C4CC4)nn3-c3ccccc3)CC2)c1	3	3	3	-8	-1	-5	·	·	·
Cc1cn([C@H]2C[C@H](O)[C@@H](/C=C/C(=O)NCc3ccc(N(C)C)cc3)O2)c(=O)[nH]c1=O	·	2	·	-9	-2	-7	·	·	·

Compound activity as filed in PubChem BioAssay.
